{
  "source": "PubChem BioAssay AID777",
  "about": "(Sanford-Burnham Center for Chemical Genomics, 2007)",
  "note": "In all, about 96,000 compounds went through this assay and about 19,000 (20%) were called active. Not all results are given here. A number with no mark means an inactive call.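 The calls were made as follows: active = blocking of liver enzyme CYP2C9 beyond about 50% at 5 µM (limit read from the data); inactive = the rest.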",
  "data": [
    {"target": "Cytochrome P450 2C9 (Homo sapiens) (UniProt P11712)", "sequence (P11712 whole entry, looked up)": "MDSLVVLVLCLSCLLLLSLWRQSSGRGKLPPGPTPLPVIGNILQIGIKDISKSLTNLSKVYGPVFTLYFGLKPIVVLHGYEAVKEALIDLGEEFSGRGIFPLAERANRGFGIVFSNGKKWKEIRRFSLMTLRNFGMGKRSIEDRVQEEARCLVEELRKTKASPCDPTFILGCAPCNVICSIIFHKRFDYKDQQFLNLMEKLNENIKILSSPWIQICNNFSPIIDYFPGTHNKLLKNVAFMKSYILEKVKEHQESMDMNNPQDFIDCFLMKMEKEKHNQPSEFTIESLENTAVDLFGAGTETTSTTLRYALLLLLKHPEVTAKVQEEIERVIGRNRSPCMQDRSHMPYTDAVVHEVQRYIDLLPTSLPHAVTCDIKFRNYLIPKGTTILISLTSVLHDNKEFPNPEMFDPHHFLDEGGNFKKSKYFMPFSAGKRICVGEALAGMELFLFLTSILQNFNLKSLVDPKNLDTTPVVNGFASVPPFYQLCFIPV", "assay": "blockers of cytochrome P450 2C9 activity – biochemical, luminescence, ADME assay, primary screen (AID 777)", "conditions": "CYP2C9 Supersomes, luciferin-H conversion, at 5 µM, active compounds read high", "values": [
      {"smiles": "Cn1sc(NC(=O)c2ccccc2)nc1=O", "inhibition": "19.9%"},
      {"smiles": "CN(C)c1ccc(-n2cccc2/C=C2/SC(=Nc3ccc(F)cc3)NC2=O)cc1", "inhibition": "5.1%"},
      {"smiles": "COC(=O)CNC(=O)c1ccccc1F", "inhibition": "-2.7%"},
      {"smiles": "COCCOC(=O)C1=C(C)Nc2nc(C)nn2C1c1ccccc1", "note": "(stereo not given)", "inhibition": "16.7%"},
      {"smiles": "COc1cccc(N2C(=O)C3CCCN3C2c2ccc(F)cc2)c1", "note": "(stereo not given)", "inhibition": "-9.4%"},
      {"smiles": "O=C(Nc1ccon1)c1cccc(Cl)c1", "inhibition": "17.5%"},
      {"smiles": "Fc1ccc(-c2nnc(CSc3nnc(-c4ccc5c(c4)OCO5)o3)o2)cc1", "inhibition": "-13.3%"},
      {"smiles": "CCC(C)n1[nH]c(=O)c2c(C)cc(C)nc21", "note": "(stereo not given)", "inhibition": "10.8%"},
      {"smiles": "O=C(NCCCN1CCCCC1)c1ccc2c(c1)NC(=O)C(N1CCOCC1)S2", "note": "(stereo not given)", "inhibition": "-7.1%"},
      {"smiles": "Cc1cc(=O)oc(C)c1C(=O)NCc1ccc(F)cc1", "inhibition": "51.6% (active)"},
      {"smiles": "Cc1nc(NC(=O)C23CCC(C)(C(=O)O2)C3(C)C)sc1C", "note": "(stereo not given)", "inhibition": "-3.9%"},
      {"smiles": "Cc1cc(Cl)c(S(=O)(=O)Nc2ccc3c(c2)OCCO3)cc1OCC(N)=O", "inhibition": "19.9%"},
      {"smiles": "CCCSC1=C(C#N)C(c2ccccc2C)C(C(=O)OC)C(=O)N1", "note": "(stereo not given)", "inhibition": "33.7%"},
      {"smiles": "Cc1ccc(-c2nn(-c3ccccc3)cc2/C=N/NC(=O)c2ccc3c(c2)OCO3)cc1", "inhibition": "76.1% (active)"},
      {"smiles": "COc1ccc(C(=O)n2nc(-c3ccc(C)cc3)nc2N)cc1OC", "inhibition": "-9.5%"},
      {"smiles": "COc1ccc(C2CC(c3ccccc3)Nc3ncnn32)cc1", "note": "(stereo not given)", "inhibition": "23.9%"},
      {"smiles": "CCOC1CS(=O)(=O)CC1OCC", "note": "(stereo not given)", "inhibition": "-5.4%"},
      {"smiles": "O=C(Nc1nnc(CCOCCOCCc2nnc(NC(=O)c3ccco3)s2)s1)c1ccco1", "inhibition": "19.4%"},
      {"smiles": "CCOc1nnc(C)c2c(C)n(-c3cccc(Cl)c3)nc12", "inhibition": "28.6%"},
      {"smiles": "CCOc1ccc(NC(=O)N2CCN(CC)CC2)cc1", "inhibition": "-0.2%"},
      {"smiles": "CCCc1ccc(OCC(=O)NNC(=S)NC(=O)c2ccco2)cc1", "inhibition": "65.8% (active)"},
      {"smiles": "CCCNc1ncnc2sc(C)c(C)c12", "inhibition": "8.4%"},
      {"smiles": "Nc1nonc1C(=O)NCCc1ccccc1", "inhibition": "-8.7%"},
      {"smiles": "O=P(O)(CP(=O)(c1ccccc1)c1ccccc1)c1ccccc1O", "inhibition": "-5.8%"},
      {"smiles": "Cc1cccc(N2CCN(C(=O)C3CCN(S(=O)(=O)c4cnc[nH]4)CC3)CC2)c1C", "inhibition": "30.4%"},
      {"smiles": "O=C(Nc1ccc2c(c1)OCCO2)C(c1ccc(F)cc1)N1CCCCC1", "note": "(stereo not given)", "inhibition": "67.1% (active)"},
      {"smiles": "COc1cccc(-c2cc(C(=O)N/N=C/c3ccc(OC)c(COC(C)=O)c3)c3ccccc3n2)c1", "inhibition": "84.3% (active)"},
      {"smiles": "Cc1nc2ccccc2cc1O", "inhibition": "-22.9%"},
      {"smiles": "CCOc1ccc(OCC)c(NC(=O)C(NS(=O)(=O)c2ccc3c(c2)oc(=O)n3C)C(C)C)c1", "note": "(stereo not given)", "inhibition": "17.9%"},
      {"smiles": "C#CC(C)(C)NC(=O)CSc1nc2c(c(=O)n(C)c(=O)n2C)n1CCCC", "inhibition": "23.7%"},
      {"smiles": "O=C(/C=C/c1ccccc1)N/C(=C/c1ccccc1)C(=O)Nc1ccccc1O", "inhibition": "62.7% (active)"},
      {"smiles": "NC(=O)CSc1oc(-c2cccs2)nc1S(=O)(=O)c1ccccc1", "inhibition": "30.5%"},
      {"smiles": "O=C1CC(Cc2ccccc2)C(=O)N1c1ccc(Cl)cn1", "note": "(stereo not given)", "inhibition": "20.3%"},
      {"smiles": "S=C1NC(c2ccccc2)=NCN1c1ccc(Br)cc1", "inhibition": "19.4%"},
      {"smiles": "Nc1c(-c2cccc(Cl)c2)cnn1-c1cccc([N+](=O)[O-])c1", "inhibition": "4.4%"},
      {"smiles": "CCc1ccc2c(c1)cc(CN(C(=S)Nc1ccccc1Cl)C1CC1)c1nnnn12", "inhibition": "-11.3%"},
      {"smiles": "CCOC(=O)C1=C(c2ccccc2)N=C2SCC(=O)N2C1c1ccc(O)c(OC)c1", "note": "(stereo not given)", "inhibition": "33.1%"},
      {"smiles": "O=C(NCCc1ccccn1)c1cc(C(=O)C2CCCCC2)c[nH]1", "inhibition": "10.3%"},
      {"smiles": "O=c1[nH]c2ccccc2n2c(-c3ccccc3)nnc12", "inhibition": "62% (active)"},
      {"smiles": "O=c1c2ccccc2nc2n1C1(CCCCC1)Cc1ccccc1-2", "inhibition": "87.7% (active)"},
      {"smiles": "O=C(c1cc(-c2cccc(O)c2)on1)N1CCc2ccccc2C1", "inhibition": "55.8% (active)"},
      {"smiles": "CC(=O)N1CCN(CCN=CC2=C(O)CC(C)(C)CC2=O)CC1", "inhibition": "4%"},
      {"smiles": "C=CCn1c(N)cc(=O)nc1SCC(=O)Nc1cccc2ccccc12", "inhibition": "-3.7%"},
      {"smiles": "CCOC(=O)c1ccc(NC(=O)CS(=O)(=O)c2cn(CC)c3ccccc23)cc1", "inhibition": "20.9%"},
      {"smiles": "CCOC(=O)CSc1nc2c(sc(=S)n2CCc2ccccc2)c(=O)n1Cc1ccco1", "inhibition": "66.9% (active)"},
      {"smiles": "CCOc1nc(-c2ccc(OC)cc2)ccc1-c1noc(-c2cc(OC)c(OC)c(OC)c2)n1", "inhibition": "8.3%"},
      {"smiles": "O=C(c1cccs1)N1CCC(c2nc3ccccc3s2)CC1", "inhibition": "60.9% (active)"},
      {"smiles": "COc1ccc(NC(=O)C2CCCN(S(=O)(=O)c3cccc4cccnc34)C2)cc1OC", "note": "(stereo not given)", "inhibition": "-15.1%"},
      {"smiles": "CCOC(=O)/C(=C\\c1ccc([N+](=O)[O-])cc1)C(=O)c1cc(C(C)=O)c(Nc2ccccc2)s1", "inhibition": "76.2% (active)"},
      {"smiles": "Cc1nc(CNS(=O)(=O)c2cccnc2)cs1", "inhibition": "8.8%"},
      {"smiles": "COCCn1nnnc1C(c1ccccc1Cl)N1CCN(c2ccccc2OC)CC1", "note": "(stereo not given)", "inhibition": "39.5%"},
      {"smiles": "Cc1nnc(SCC(=O)NCCOc2ccc(Cl)cc2)n1-c1ccccc1", "inhibition": "37.2%"},
      {"smiles": "N/C(=N\\OC(=O)Nc1ccc(Cl)c(Cl)c1)c1ncc(C(F)(F)F)cc1Cl", "inhibition": "-6.7%"},
      {"smiles": "Cc1ccc2[nH]c3c(=O)n(Cc4ccccn4)cnc3c2c1", "inhibition": "2.1%"},
      {"smiles": "O=C1c2ccccc2C(=O)c2c1cccc2N1CCN(CCO)CC1", "inhibition": "32.5%"},
      {"smiles": "CCCC(=O)Nc1nnc(CC(=O)OCC)s1", "inhibition": "-12.8%"},
      {"smiles": "CCOc1cccc(-c2nnc3sc(COc4ccc(OC)cc4)nn23)c1", "inhibition": "20.9%"},
      {"smiles": "COc1ccc(C(=O)NCCc2ccc(S(N)(=O)=O)cc2)cc1OC", "inhibition": "-6.7%"},
      {"smiles": "N/C(Cc1ccc([N+](=O)[O-])cc1)=N\\OC(=O)COc1ccc2ccccc2c1", "inhibition": "4.4%"},
      {"smiles": "CC1CCCCN1S(=O)(=O)c1ccc(C(=O)Nc2nnc(-c3cccs3)o2)cc1", "note": "(stereo not given)", "inhibition": "7.8%"}
    ]}
  ]
}
